Assay results reported in PMC11995724, “Antibiotic target discovery by integrated phenotypic and activity-based profiling of electrophilic fragments” (Cell chemical biology, 2025).
Out of some 3,200 compounds screened, about 110 (3.4%) showed an effect of 50% or more. The full list was thinned out, with strong results kept by preference.

Each molecule was assayed on T1, V. cholerae SAD30. Conditions: relative growth, OD600, LB; 25 µM; inhibitor.
T1 construct: SAD30
Parameters: species or system S. aureus MSSA476 (TSB) or V. cholerae SAD30 (LB); 384-well bacterial growth screen at 25 uM, OD600 relative to DMSO control

Point of comparison: `C=CC(=O)NCc1csc(C(C)(C)C)n1` [2-C09, N-[(2-tert-butyl-1,3-thiazol-4-yl)methyl]prop-2-enamide], “% of control remaining” value 91.5854%. Against it:
- COc1ccc(C=C(C#N)C(=O)Nc2ccc(Cl)c(Cl)c2)cc1 [8-C03, 2-cyano-N-(3,4-dichlorophenyl)-3-(4-methoxyphenyl)prop-2-enamide] — lower, 89.395%
- C=CC(=O)Nc1ccc(C(N)=O)nc1OC [1-E18, 6-methoxy-5-(prop-2-enamido)pyridine-2-carboxamide] — lower, 89.6861%
- C=CC(=O)Nc1c(OC)nc(Cl)nc1OC [1-B14, N-(2-chloro-4,6-dimethoxypyrimidin-5-yl)prop-2-enamide] — lower, 48.0864%
- C=CC(=O)Nc1cc(Cl)cc(C)c1OC [1-E16, N-(5-chloro-2-methoxy-3-methylphenyl)prop-2-enamide] — lower, 87.145%
- N#CC(=Cc1cccc(Cl)c1Cl)C(=O)NCCc1ccccc1 [8-J06, 2-cyano-3-(2,3-dichlorophenyl)-N-(2-phenylethyl)prop-2-enamide] — lower, 78.9259%
- CCN(CC)c1ccc(NC(=O)CCl)cc1 [6-N10, 2-chloro-N-[4-(diethylamino)phenyl]acetamide] — lower, 90.5489%
- C=CC(=O)Nc1ccc(C)cc1S(=O)(=O)N1CCOCC1 [1-O13, N-[4-methyl-2-(morpholine-4-sulfonyl)phenyl]prop-2-enamide] — lower, 87.2945%
- Cc1ccccc1NC(=O)C(C#N)=Cc1cc2c(cc1[N+](=O)[O-])OCO2 [9-P11, 2-cyano-N-(2-methylphenyl)-3-(6-nitro-1,3-dioxaindan-5-yl)prop-2-enamide] — lower, 84.5003%
- C=CC(=O)N1CCCC(c2nn(C)cc2C(N)=O)C1 (stereo not drawn) [1-D07, 1-methyl-3-[1-(prop-2-enoyl)piperidin-3-yl]-1H-pyrazole-4-carboxamide] — higher, 92.9746%
- O=C(CCl)c1c[nH]c2ccc(F)cc12 [10-O11, 2-chloro-1-(5-fluoro-1H-indol-3-yl)ethan-1-one] — lower, 23.3781%
- CC(C)Oc1ccc2[nH]cc(C(=O)CCl)c2c1 [10-E03, 2-chloro-1-[5-(propan-2-yloxy)-1H-indol-3-yl]ethan-1-one] — higher, 105.669%
- O=C(CCl)c1ccc(F)cc1F [10-I18, 2-chloro-1-(2,4-difluorophenyl)ethan-1-one] — lower, 22.7547%
- O=C(CCl)c1c[nH]c2ccccc12 [10-B05, 2-chloro-1-(1H-indol-3-yl)ethan-1-one] — higher, 108.475%
- Cc1cc(C(=O)CCl)c(C)n1Cc1ccc(F)cc1 [10-N17, 2-chloro-1-{1-[(4-fluorophenyl)methyl]-2,5-dimethyl-1H-pyrrol-3-yl}ethan-1-one] — higher, 95.5387%
- O=C(CCl)c1ccc(O)cc1O [10-C14, 2-chloro-1-(2,4-dihydroxyphenyl)ethan-1-one] — higher, 100.682%
- COc1ccc(Cc2cnc(NC(=O)CCl)s2)cc1 [4-F17, 2-chloro-N-{5-[(4-methoxyphenyl)methyl]-1,3-thiazol-2-yl}acetamide] — higher, 111.451%
- CC(Cl)C(=O)N1CCc2ncccc2C1 (stereo not drawn) [7-I19, 2-chloro-1-(5,6,7,8-tetrahydro-1,6-naphthyridin-6-yl)propan-1-one] — lower, 77.5814%
- C=CC(=O)NC(CO)c1ccnn1C (stereo not drawn) [2-D17, N-[2-hydroxy-1-(1-methyl-1H-pyrazol-5-yl)ethyl]prop-2-enamide] — higher, 92.203%
- C=CC(=O)Nc1cccc(-c2cn(C)nn2)c1 [1-K14, N-[3-(1-methyl-1H-1,2,3-triazol-4-yl)phenyl]prop-2-enamide] — lower, 83.4081%
- COc1ccc(-n2c(C)c(C)c(C#N)c2NC(=O)CCl)cc1 [4-F20, 2-chloro-N-[3-cyano-1-(4-methoxyphenyl)-4,5-dimethyl-1H-pyrrol-2-yl]acetamide] — higher, 105.413%
- O=C(CCl)c1cn(-c2cccc(C(F)(F)F)c2)nn1 [10-C09, 2-chloro-1-{1-[3-(trifluoromethyl)phenyl]-1H-1,2,3-triazol-4-yl}ethan-1-one] — lower, 24.9367%
- Cn1cc(C(=O)CCl)cc1C(N)=O [10-J06, 4-(2-chloroacetyl)-1-methyl-1H-pyrrole-2-carboxamide] — higher, 97.5648%
- O=C(CCl)c1cn(-c2ccc(F)cc2)nn1 [10-F05] — lower, 0.6234%
- Cc1cc(C(=O)CCl)c(C)n1-c1cccc(Cl)c1 [10-N18, 2-chloro-1-[1-(3-chlorophenyl)-2,5-dimethyl-1H-pyrrol-3-yl]ethan-1-one] — higher, 92.4216%
- Cc1cccc(-n2c(C)cc(C(=O)CCl)c2C)c1 [10-A22, 2-chloro-1-[2,5-dimethyl-1-(3-methylphenyl)-1H-pyrrol-3-yl]ethan-1-one] — higher, 108.163%
- CC(NC(=O)CCl)c1cn(-c2ccccc2)nn1 (stereo not drawn) [5-O06, 2-chloro-N-[1-(1-phenyl-1H-1,2,3-triazol-4-yl)ethyl]acetamide] — higher, 103.73%
- O=C(CCl)c1c(-c2ccc(F)cc2)[nH]c2ccccc12 [10-P04, 2-chloro-1-[2-(4-fluorophenyl)-1H-indol-3-yl]ethan-1-one] — higher, 95.8504%
- Cn1ccc(C(=O)CCl)c1 [10-D08, 2-chloro-1-(1-methyl-1H-pyrrol-3-yl)ethan-1-one] — higher, 103.176%
- O=C(CCl)NC1CC(=O)N(c2cccc(C(F)(F)F)c2)C1 (stereo not drawn) [5-E09, 2-chloro-N-{5-oxo-1-[3-(trifluoromethyl)phenyl]pyrrolidin-3-yl}acetamide] — higher, 100.2%
- Cc1cccc(-n2cc(C(=O)CCl)nn2)c1 [10-L07] — lower, 5.299%
- Cn1cc(C(=O)CCl)nn1 [10-M19, 2-chloro-1-(1-methyl-1H-1,2,3-triazol-4-yl)ethan-1-one] — lower, 0%
- Cc1cc(C(=O)CCl)c(C)n1-c1ccc(C(F)(F)F)cc1 [10-J14, 2-chloro-1-{2,5-dimethyl-1-[4-(trifluoromethyl)phenyl]-1H-pyrrol-3-yl}ethan-1-one] — higher, 98.4999%
